PNC inhibitor – inhibitors of perinucleolar compartment assembly. activity change (PNC), negative = inhibition, % at 10 µM. 3.1% of 140,000 active. PC3M PTB-GFP, PNC prevalence imaging, 16 h; hits give low values;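 active = readout at or below -70, meaning at least 70% loss of cells showing the perinucleolar compartment, a nuclear body marking cancer cells; inconclusive = readout between -30 and a set limit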;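 note: plate controls were DMSO wells for no effect and camptothecin positive control wells for full effect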
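Read-out is percentage of cells bearing a perinucleolar compartment, from automated 20x imaging of fixed, Hoechst-stained PC3M PTB-GFP cells. Cells were seeded 4 h, then exposed 16 h to compound (23 nl of library stock) in duplicate plates.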
ALDH1A1 inh – inhibitors of human aldehyde dehydrogenase 1A1 | AID 1030 | Potency, µM (top dose mostly 75.3 µM), without a hit: top-dose activity, negative = inhibition, actives largely listed as inhibitors | Purified ALDH1A1, NADH fluorescence, propionaldehyde substrate | 7.3% of 220,000 active;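 note: potency is the fitted concentration of half-maximal effect; plate controls were no enzyme wells and a reference inhibitor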
Target sequence (P00352 whole entry, looked up): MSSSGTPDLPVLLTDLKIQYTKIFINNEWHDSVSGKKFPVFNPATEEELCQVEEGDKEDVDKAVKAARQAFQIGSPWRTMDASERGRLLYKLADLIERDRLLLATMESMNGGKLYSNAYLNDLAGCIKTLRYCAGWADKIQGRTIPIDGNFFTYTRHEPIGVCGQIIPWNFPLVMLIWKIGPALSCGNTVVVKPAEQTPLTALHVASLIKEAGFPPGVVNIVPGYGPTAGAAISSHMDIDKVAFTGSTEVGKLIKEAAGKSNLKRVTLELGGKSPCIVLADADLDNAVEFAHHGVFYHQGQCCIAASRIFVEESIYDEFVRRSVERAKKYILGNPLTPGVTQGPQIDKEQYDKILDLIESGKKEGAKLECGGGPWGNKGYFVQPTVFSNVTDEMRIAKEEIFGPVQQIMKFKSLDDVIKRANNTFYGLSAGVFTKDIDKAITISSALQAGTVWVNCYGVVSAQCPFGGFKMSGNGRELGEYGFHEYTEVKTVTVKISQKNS
HPGD inh – HPGD (human) dehydrogenase inhibition; 4.3% of 150,000 active; AID 894; P15428; purified HPGD, NADH fluorescence kinetic, PGE2 substrate; Potency, µM, for the others: at the top dose activity change, negative = inhibition, actives largely listed as inhibitors; note: potency is the fitted concentration of half-maximal effect
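NADH formation kinetics: reaction with 30 uM PGE2 and 1 mM NAD+ (final), 20 nM enzyme, Tris-HCl pH 8 with Tween 20, after 15 min compound preincubation at room temperature. Fluorescence change, last versus first of five reads.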
LMNA splice mod – LMNA splicing modulation; AID 1487; 0.01% of 200,000 active; Potency, µM (top dose mostly 46.1 µM), for inactives: at the highest dose ratio change, negative = inhibition, hits mostly inhibitors; HeLa LMNA splicing GFP/RFP minigene ratio, 48 h; active = well fitted inhibition curve with a large enough effect in the signal ratio, with a control signal flat, not every such curve was filed as active; inconclusive = small, poorly fitted or top-dose-only effect, or effect the other way, or a change in a side signal; the % refers to the signal ratio; note: potency is the fitted concentration of half-maximal effect
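S3 HeLa cells stably expressing lamin A-EGFP splicing minigene plus DsRed2, 600 cells/well, 48 h compound exposure at 37C. Laser-scanning cytometry; analysed as GFP (500-530 nm)/RFP (575-640 nm) total intensity ratio; 0.5% DMSO vehicle.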
KinaseGlo FLuc – counter-screen: inhibitors of Kinase-Glo firefly luciferase | Q27757 | Kinase-Glo luciferase, ATP luminescence, 8 min | Potency, µM (titrated, usually from 38.3 µM), for the others: top-dose activity change, negative = inhibition, most hits filed as inhibitors | 0.28% of 200,000 active; active = well fitted inhibition curve with a large enough effect; inconclusive = small, poorly fitted or top-dose-only effect; note: potency is the fitted concentration of half-maximal effect; nearly all actives have a fitted effect of over 60% in size
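Luminescence was the read-out, taken after 8-minute incubation at ambient temperature. Luciferase turned over luciferin with 10 uM ATP in imidazole pH 7.2 buffer containing KCl, MgCl2, Tween 20 and BSA.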
* hit, by the source's call; ? = inconclusive; / = no result given; [ ] = remark or other dose. Compounds with a hit are over-represented: about 10% of the library has one in this group of screens. Unless noted, calls come from the whole dose curve; as a rule, active = well fitted inhibition curve with a large enough effect (not every such curve was filed as active); inconclusive = small, poorly fitted or top-dose-only effect, or another doubt; inactive = no such curve, though single readings can be large or run the other way. Unless noted, % is set by controls: 0 for no effect and ±100 for the full control effect.

SMILES	PNC inhibitor	ALDH1A1 inh	HPGD inh	LMNA splice mod	KinaseGlo FLuc
CC(C)N1CCc2c(sc(NC(=O)c3ccc(S(=O)(=O)N4CCOCC4)cc3)c2C#N)C1	-10	10µM*	-14%	-3%	2%
C(=C\c1ccccc1)/CNCC1CCCO1 (centres undefined)	/	25µM*	/	/	0%
CCCC(C)NC(=O)c1ccc(F)cc1 (centres undefined)	-82*	40µM*	?	-5%	-5%
CC(C)CCNC(=O)c1nnc(Cc2ccc(Cl)cc2)o1	-110*	12%	-4%	1%	0%
CCOc1cc(/C=C(\C#N)C(N)=O)ccc1OCc1c(C)no[n+]1[O-]	/	4%	/	/	1%
CCOC(=O)N1CCN(C(=O)c2cccc(NS(=O)(=O)c3ccc(F)c(F)c3)c2)CC1	-89*	18%	-2%	4%	-2%
CCCc1[nH]n(-c2nc3ccccc3s2)c(=O)c1C=NCCN1CCOCC1	?	?	-7%	5%	0%
CCOC(=O)CNC(=O)N1CCCC(CCC(=O)NCc2ccc(F)c(F)c2)C1 (centres undefined)	/	32µM*	/	/	8%
Cc1cc(Cl)ccc1OCC(=O)NC1CCCC1	6	6%	14µM*	?	1%
O=c1c2c(n3cnnc3n1-c1ccccc1)-c1ccccc1CC21CCCC1	19	?	-7%	-10%	7%
COc1ccc(OC)c(NC(=O)CSc2nnc(C)n2Cc2ccccc2)c1	56	18µM*	-11%	-5%	4%
Cc1cccc2cc(CN(Cc3ccccc3)C(=O)c3cccc(F)c3)c(Cl)nc12	10	8.9µM*	-22%	15%	-5%
Cc1ccc(C)c(-c2nc(Cn3c(=O)cc(-c4ccccc4)c4c(C)nn(C)c43)c(C)o2)c1	/	/	/	-11%[46 µM]	/
COc1cc(Cn2c(-c3nonc3N)nc3ccccc32)ccc1C	?	5%	-4%	?	4%
Cc1cccc(CCNC(=O)CN(C)S(=O)(=O)c2ccc3c(c2)c(=O)n(C)c(=O)n3C)c1	11	-8%	-11%	3%	-2%
Cc1ccc(C(=O)/C=C/C(=O)O)cc1	7	0.45µM*	?	?	2%
O=C(COc1ccc([N+](=O)[O-])cc1)Nc1nc2c(s1)CCCC2	/	/	/	12%[46 µM]	/
O=S(=O)(c1ccccc1F)N(Cc1ccco1)Cc1nnc(-c2ccccc2Br)o1	-4	14µM*	25µM*	?	2%
CCN(CCNC(=O)c1ccc(CSc2nc3ccncc3[nH]2)cc1)c1ccccc1	-30	-9%	-13%	?	14%
COc1ccc(OCC(=O)Nc2ccc(N3CCOCC3)cc2)c([N+](=O)[O-])c1	/	28µM*	/	/	0%
O=C1CCC(=O)N1c1ccc(CSc2nc3ccccc3[nH]2)cc1	40	14µM*	-21%	?	-8%
C/C(Cn1nnc([N+](=O)[O-])n1)=N\NC(=O)c1ccccc1O	/	8%	/	/	/
COc1ccc(CNC(=O)C(OC(=O)c2ccco2)c2ccc(OC)cc2)cc1 (centres undefined)	45	6.3µM*	-16%	-10%	0%
CC1CC(C)CN(CC(O)COCCOc2ccc(Br)cc2)C1 (centres undefined)	-102*	6%	-5%	2%	-2%
S=C(NCc1cccnc1)Nc1ccc(Oc2ccccc2)cc1	/	32µM*	/	?	0%
SMILES	PNC inhibitor	ALDH1A1 inh	HPGD inh	LMNA splice mod	KinaseGlo FLuc
CCCn1c2ccccc2c2nnc(SCc3[nH]c(=O)[nH]c3C(=O)CCCCC(=O)OCC)nc21	11	?	-7%	-14%	0%
Nc1ccc(S(N)(=O)=O)cc1	/	-7%	-2%	-8%	-3%
C=C(C)C(O)/C=C/c1ccccc1OC (centres undefined)	/	16%[13.5 µM]	/	/	/
COc1ccc2nc(NC(=O)c3ccoc3C)sc2c1	21	?	?	-4%	3.2µM*
NNC(=O)c1sccc1OCc1ccc(Cl)cc1	/	2.2µM*	/	-29%[46 µM]	-5%
Clc1ccc(/C(Cc2nc3ccccc3[nH]2)=N\Nc2ccccc2)cc1	/	4.5µM*	/	/	/
CC1=CC(=O)CC(C)(C)[C@]1(O)/C=C\C(C)=C\C(=O)O	/	6%[13.5 µM]	-4%	/	-1%[7.66 µM]
Cc1cc(O)c(C(C)C)cc1N=C1CSC(=O)N1	25	13µM*	32µM*	-2%	-5%
O=C(CSc1ccc2ccccc2n1)NCc1ccc2c(c1)OCO2	/	18µM*	/	3%[46 µM]	-2%
Cn1cnc(S(=O)(=O)N2CCC(C(=O)NCc3ccccc3Cl)CC2)c1	/	/	/	15%[46 µM]	/
COc1ccccc1-c1nn2c(-c3ccco3)nnc2s1	-13	?	?	-15%	2%
CC1(C)CC(=O)C(N=Nc2ccc(-c3ccccc3)cc2)=C(O)C1	/	?	/	-6%[46 µM]	-1%
O=C1CC(C(=O)O)S/C(=N\N=C\c2ccc(Br)cc2)N1 (centres undefined)	/	-3%	/	/	/
Cc1ccc(CNC(=O)c2sc3nc4n(c(=O)c3c2C)CCCC4)cc1	/	/	/	20%[46 µM]	/
COc1ccc(C(=O)CN2C(=O)N(c3ccc(C(C)=O)cc3)S(=O)(=O)c3ccccc32)cc1	/	/	/	-13%[46 µM]	/
Nc1ccc(C(=O)OCc2ccncc2)cc1[N+](=O)[O-]	/	3%	/	-4%[46 µM]	0%
CCOC(=O)c1sc(N/N=C/c2ccccc2)nc1C	28	8.9µM*	14µM*	?	-3%
Cc1nn(CC(=O)N2c3ccccc3NC(=O)C2(C)C)c(C)c1[N+](=O)[O-]	/	0%	/	5%[46 µM]	3%
CCOC(=O)CNC(=S)N(Cc1ccccc1F)C1CCCCC1	/	?	/	/	1%
CCCn1c(O)c(C=Nc2ccccc2)sc1=S	/	14µM*	/	-4%[46 µM]	0%
COc1ccc(CCN2C(=O)CN(C3CCCCCC3)C(=O)C2c2ccc(C)cc2)cc1OC (centres undefined)	/	/	/	-6%[46 µM]	/
CCn1cc(C(C)NC(=O)COc2ccc(Cl)cc2C)c(C)n1 (centres undefined)	-95*	8%	-20%	?	-1%
O=C1NC2=C(CCc3ccccc32)C(c2ccccc2)N1 (centres undefined)	-113*	?	?	?	2%
O=C(CSc1nc2ccccc2s1)N1c2ccccc2Sc2ccc(Cl)cc21	?	?	-5%	?	-3%
CC(C)NC(=O)N1CC[C@@]2(CCCN(C(=O)c3csnn3)C2)C1	/	-4%	-5%	/	-3%

From PubChem
